PubChem BioAssay (NCI)
Compounds without any hit were thinned out: in the full panel of roughly 83,000, 20% have a hit.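 Plates (96-well) were seeded with cells, treated with compound at one concentration, and incubated for 48 hours before percent growth was determined.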 Active and inactive are the calls of the source. Rule for the calls: active = growth percent below 10; inactive = the rest.

System: COLO 205 colon
Experiment: NCI-60 one-dose screen, 48 h (100 = growth as untreated, 0 = no growth, -100 = all killed)
Details: 10 µM unless noted

Structure (SMILES)	growth
CCN(CC)S(=O)(=O)c1ccc2[nH]c(=O)cc(C(=O)Nc3ccc(OC)cc3OC)c2c1	110% (inactive)
COc1ccc(/C=C/C(=O)OCC(=O)NNC(=O)c2ccccc2)cc1OC	118% (inactive)
COc1ncc(-c2ccc3ncnc(Nc4cccc(Cl)c4)c3c2)cc1N(S(C)(=O)=O)S(C)(=O)=O	77.1% (inactive)
Cc1c(C(=O)NCc2ccccc2)[n+](=O)c2cc(F)ccc2n1[O-]	123% (inactive)
COc1cc(Br)c(OC)cc1Br	109% (inactive)
CN1CCN(CCCOc2ccc3nc(Nc4ccc(C(F)(F)F)c(Cl)c4)ccc3c2)CC1	-77.9% (active)
CC(=O)c1cc(C(=O)c2ccc3c(c2)Sc2ccccc2N3)c2cc(C)ccn12	-62.2% (active)
Cc1cc(C(=O)O)c(N)c(C)n1	119% (inactive)
c1ccc2c(c1)Oc1ccccc1C2C1c2ccccc2Oc2ccccc21	99.5% (inactive)
CC/C=C\C[C@H](O)C/C=C1/C(=O)C(Cl)=C[C@@H]1C/C=C\CCCC(=O)O	47.6% (inactive)
O=C(Nc1ccc(I)cc1)c1cc([N+](=O)[O-])ccc1O	37.1% (inactive)
O=C(CSc1nc(-c2ccc(Cl)cc2)cn1-c1ccc(Cl)cc1)c1ccc(Br)cc1	81.7% (inactive)
N#CC1=C(N)n2nc(-c3ccncc3)nc2NC1c1cccc2ccccc12 (stereo not drawn)	106% (inactive)
Cc1ccc2nc(-c3c(CCCO)noc3N)[nH]c(=O)c2c1	121% (inactive)
COc1ccc(/C(=N\O)c2cc(OC)c(OC)c(OC)c2)c(OC)c1N	-0.741% (active)
CCOc1ccc(/C=C/C=N/NC(N)=S)cc1	84.5% (inactive)
C=C1C(=O)O[C@H]2[C@H]1CC/C(COC(=O)NCCc1cccc(OC)c1)=C\CC[C@@]1(C)O[C@@H]21	-35.3% (active)
Cc1c(C2=NNC(c3ccc4c(c3)OCO4)C2)[n+]([O-])c2ccccc2[n+]1[O-] (stereo not drawn)	101% (inactive)
O=S(=O)(NCCCNc1cc(-c2cn(-c3ccccc3)nc2-c2cccc(O)c2)ccn1)c1ccc(Br)cc1	-70.3% (active)

Structure (SMILES)	growth
COc1cccc2nc(Nc3ccc(NC(=O)c4ccc5ncccc5c4)cc3)ccc12	103% (inactive)
COc1ncc(-c2ccc3ncnc(Nc4cccc(Cl)c4)c3c2)cc1NS(=O)(=O)CCN1CCOCC1	-6.87% (active)
O=C(OCCCCOC(=O)n1cnc2ccccc21)n1cnc2ccccc21	103% (inactive)
Cc1cc(C)c2c(=O)[nH]c(SCC(=O)Nc3cccc(S(=O)(=O)N(C)C)c3)nc2n1	90.9% (inactive)
Cc1ccc(S(=O)(=O)OCC(=O)Nc2ccc(C(=O)O)c(O)c2)cc1	131% (inactive)
CN(C)c1nc(N)c(N=O)c(N)n1	127% (inactive)
Cc1nc2scc(-c3ccccc3)n2c(=O)c1CCO	108% (inactive)
Cc1ccc2c(c1)C(C)Cc1c(ncnc1-n1cnc3ccccc31)N2C (stereo not drawn)	-11.5% (active)
O=S(=O)(NCCNc1cc(-c2cn(-c3ccccc3)nc2-c2ccccc2)ccn1)c1cccc2ccccc12	8.28% (active)
CCCCCCOc1ccc(C2(Cl)c3ccccc3N(C)c3ccccc32)cc1	61.7% (inactive)
CN(C)C1CCC(NC2=CC(=O)C=CC2=O)CC1 (stereo not drawn)	128% (inactive)
CC(=O)N1Cc2ccccc2C(C)Cc2cc(Cl)ccc21 (stereo not drawn)	117% (inactive)
NC(N)=NC(N)=Nc1ccccc1-c1ccccc1	125% (inactive)
Cc1oc2ncnc(Nc3ccccc3)c2c1C(=O)NCCO	100% (inactive)
Cc1cc(NC(=O)COC(=O)c2sc3cc(F)ccc3c2Cl)no1	104% (inactive)
CC1(C)OC2COC3(C(=O)O)OC(C)(C)OC3C2O1 (stereo not drawn)	98.8% (inactive)
C/C(=C\c1csc(C)n1)[C@@H]1C[C@@H]2O[C@]2(C)CCC[C@H](C)[C@H](O)[C@@H](C)C(=O)C(C)(C)[C@@H](O)CC(=O)N1	-62.5% (active)
COc1cc2c(cc1OCCCCn1c(-c3cc(=O)c4ccccc4o3)nc3ccccc31)N=C[C@@H]1CCCN1C2=O	104% (inactive)
COc1cc(-c2csc(NC(=O)c3cc(C(F)(F)F)cc(C(F)(F)F)c3)n2)cc(OC)c1OC	37.7% (inactive)
